According to PubChem BioAssay (NCATS):
Values joined by “and” are separate entries in the source; they are usually repeats but may differ in a detail not shown here. Equal values may be shown once. Records with an inconclusive call do not appear. Some compounds were tested as several samples or in several runs, with calls that do not always agree. Active and inactive are the calls of the source. Calls come from the whole dose curve; as a rule, active = well fitted inhibition curve with a large enough effect; inconclusive = small, poorly fitted or top-dose-only effect; inactive = flat fitted curve, though single readings scatter. Peptide text beside a SMILES is read from it.

The molecules below were run on KB-3-1 (assay: Cytotoxic Profiling of Annotated Libraries Using Quantitative High-Throughput Screening (AID 1296008; note: nearly all actives have a fitted effect of over 60% in size)). Conditions: Five cell lines viability, CellTiter-Glo ATP luminescence, 48-72 h; max response: hits give low values.
Excerpt: Cell-based phenotypic screening is a commonly used approach to discover biological pathways, novel drug targets, chemical probes and high-quality hit-to-lead molecules. Many hits identified from high-throughput screening campaign are ruled out through a series of follow-up potency, selectivity/specificity, and cytotoxicity assays. Prioritization of molecules with little or no cytotoxicity for a more in-depth downstream evaluation influence the future direction of projects, so cytotoxicity profiling of the screening libraries at early stage is essential for increasing the likelihood of candidate success. […] For the annotated library, we also examined the primary targets and mechanistic pathways regularly associated with cell death. To our knowledge, this is the first study to use high-throughput screening to profile large libraries for cytotoxicity assessment in both normal and cancer cell lines. In summary, the results generated here constitutes a valuable resource for the scientific community and provides insight on identifying cytotoxic compounds with particular mechanisms of action, and prioritizing compounds with suitable cytotoxicity profile for further evaluation.
A pintool (Kalypsys) was used to transfer 23 nL of compound solution to the 1536-well assay plates. After 48 or 72 hr incubation at 37 degree Celsius, 5% CO2 and 95% humidity, 2.5 uL of CellTiter-Glo (Promega) was dispensed into each well using a dispenser (Aspect Automation, St. Paul, MN) with solenoid valves (Lee Valves, Westbrook CT). Plates were left at room temperature for 10 min before imaging the ATP-coupled luminescence using a ViewLux microplate imager (PerkinElmer, Waltham, MA).
% is set by controls: 0 for no effect and ±100 for the full control effect; potency is the fitted concentration of half-maximal effect.

Structure (SMILES)	max response	Potency	outcome
NCCCCNCCCN	1.33% (inactive)	–	–
COc1c(O)cc2c(c1O)[C@@H]1O[C@H](CO)[C@@H](O)[C@H](O)[C@H]1OC2=O	6.75% (inactive) and -4.18% (inactive) and 5.95% (inactive)	–	–
Oc1ccc2ccccc2c1SSc1c(O)ccc2ccccc12	9.23% (inactive)	–	–
CCN(CC)CCOc1ccc(Nc2ncc3cc(-c4c(Cl)cccc4Cl)c(=O)n(C)c3n2)cc1	–	296 nM (active)	–
COC(=O)[C@H](Cc1ccccc1)NC(=O)[C@@H](N)CC(=O)O (H-Asp-Phe-OMe)	0.426% (inactive) and 2.8% (inactive) and -6.99% (inactive)	–	–
CC(C)[C@H](N)C(=O)OCCOCn1cnc2c(=O)[nH]c(N)nc21	10.2% (inactive)	–	inactive
COc1cc(OC)c(C(=O)CCCN2CCCC2)c(OC)c1	-2.3% (inactive) and 3.48% (inactive)	–	–
C[Se]CCC(N)C(=O)O (stereo not given)	-9.75% (inactive)	–	–
CCCc1cc(=O)[nH]c(=S)[nH]1	0.476% (inactive)	–	inactive
CCOC(=O)c1c(C)n(C)c2ccc(O)cc12	-7.66% (inactive) and 1.23% (inactive)	–	–
N=C(N)c1ccc2cc(OC(=O)c3ccc(N=C(N)N)cc3)ccc2c1	12.9% (inactive)	–	–
Nc1cccc2c1CN(C1CCC(=O)NC1=O)C2=O (stereo not given)	2.15% (inactive) and 5.39% (inactive)	–	–
O=C1c2c(O)cc(O)cc2OC(c2ccc(O)c(O)c2)C1O (stereo not given)	–	–	inactive
Clc1ccc2c(N3CCN(CCCN4CCN(c5ccnc6cc(Cl)ccc56)CC4)CC3)ccnc2c1	3.7% (inactive)	–	–
Cc1cc(Cl)ccc1OCCCC(=O)NO	–	–	inactive
Cc1ccc(Nc2nccc(N(C)c3ccc4c(C)n(C)nc4c3)n2)cc1S(N)(=O)=O	-14.3% (inactive) and -5.07% (inactive) and -20.5% (inactive)	–	–
CCN(CC)C(=S)SSC(=S)N(CC)CC	0.882% (inactive) and 32.2% (inactive)	83.3 nM (active)	–

Structure (SMILES)	max response	Potency	outcome
CCOC(=O)C1=C[C@@H](OC(CC)CC)[C@H](NC(C)=O)[C@@H](N)C1	14.9% (inactive) and 5.96% (inactive)	–	–
CNC[C@H](O)c1ccc(O)c(O)c1	2.62% (inactive)	–	–
O=C(CCc1ccc(O)cc1)c1c(O)cc(O)cc1O	–	–	inactive
Cc1cccc(CN2CCN(C(c3ccccc3)c3ccc(Cl)cc3)CC2)c1 (stereo not given)	8.45% (inactive) and -5.16% (inactive)	–	–
CC(S)C(=O)NCC(=O)O (stereo not given)	5.7% (inactive)	–	–
CCN(CC)CCOc1ccc(Cc2ccccc2)cc1	-7.39% (inactive) and -3.92% (inactive)	–	–
Cc1cc2c(s1)Nc1ccccc1N=C2N1CCN(C)CC1	7.18% (inactive) and 6.8% (inactive)	–	inactive
Nc1ccn([C@@H]2O[C@H](CO)[C@@H](O)C2O)c(=O)n1 (stereo not given in full)	21.2% (inactive)	–	inactive
Nc1cc(C(Cl)=C(Cl)Cl)c(S(N)(=O)=O)cc1S(N)(=O)=O	-2.94% (inactive) and -17.4% (inactive)	–	–
CC(C)c1nc(CN(C)C(=O)N[C@H](C(=O)N[C@@H](Cc2ccccc2)C[C@H](O)[C@H](Cc2ccccc2)NC(=O)OCc2cncs2)C(C)C)cs1	-5.85% (inactive) and -8.86% (inactive) and 1.74% (inactive)	–	–
Cc1ccc(C)c(OCCCC(C)(C)C(=O)O)c1	8.09% (inactive) and 8.97% (inactive)	–	–
CC(=O)Nc1ccc(O)cc1	23.8% (inactive) and 2.6% (inactive)	–	–
CCOC(=O)C1=C(O)C(=O)N(Cc2ccccc2)C1	3.01% (inactive)	–	–
c1cnc2cc3c(cc2n1)C1CNCC3C1	3.64% (inactive) and -1.73% (inactive)	–	inactive
CCCCCCCCCCCCCCCCCCCCCCO	-15.7% (inactive) and 8.97% (inactive)	–	–
CN(C)C(=O)[C@H](O)[C@H](Cc1ccccc1)NC(=O)c1cc2cc(Cl)ccc2[nH]1	-0.73% (inactive)	–	inactive
